{"source": "PubChem BioAssay AID1117283", "about": "(Broad Institute, 2014)", "note": "Measured potencies and affinities stand elsewhere. Unmarked numbers belong to inactive results.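 Rule for the calls: active = fluorescent signal decreased by at least 40%; inconclusive = no clear call, values can overlap the other calls; inactive = the rest, including activity opposite to the expected direction.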", "data": [{"test": "fibronectin fibrillogenesis inhibitors in fibroblasts, dose response, AH1F cells, Alexa488-fibronectin fluorescence, cherry-pick, set 2 (AID 1117283);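 note: AH1F fibroblasts given Alexa488-labelled fibronectin at 24 nM final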", "conditions": "Alexa488-fibronectin deposition fluorescence, overnight; series mostly up to 35 µM; activity change, negative = inhibition: at the top concentration", "units": {"activity change, negative = inhibition": "%"}, "values": [{"smiles": "N#C[C@@H]1[C@H](c2ccccc2C2=CCCCC2)[C@@H](CO)N1S(=O)(=O)c1ccccc1", "activity change, negative = inhibition": -6.78}, {"smiles": "C[C@@H]1CN([C@@H](C)CO)C(=O)c2cc(-c3ccccc3)cnc2O[C@H]1CN(C)C(=O)c1cccc(F)c1", "activity change, negative = inhibition": -1.69}, {"smiles": "CC(NC(=O)CSc1ccc(S(=O)(=O)N2CCOCC2)cn1)c1ccc(Cl)cc1Cl", "note": "(configuration not stated)", "activity change, negative = inhibition": 2.14}, {"smiles": "CN(C)C(=O)c1ccc(-c2ccc3c(c2)[C@H]2[C@H](CCN2C(=O)c2ccc(F)cc2)[C@H](CO)N3C)cc1", "activity change, negative = inhibition": -3.09}, {"smiles": "CO[C@@H]1CN(C)C(=O)c2ccc(NC(=O)c3ccc(-c4ccccc4)cc3)cc2OC[C@H](C)NC[C@@H]1C", "activity change, negative = inhibition": -8.9}, {"smiles": "Cc1ccc(-c2nc3ncccc3o2)cc1NC(=O)c1ccco1", "activity change, negative = inhibition": 7.73}, {"smiles": "O=S(=O)(c1cccc(F)c1)N1CC[C@@H]2[C@H](CO)Nc3ccc(-c4cccc(F)c4)cc3[C@@H]21", "activity change, negative = inhibition": -7.96}, {"smiles": "C[C@H](CO)N1C[C@H](C)[C@@H](CN(C)Cc2ccc(-c3ccccc3)cc2)Oc2ccc(NC(=O)C3CCCCC3)cc2C1=O", "activity change, negative = inhibition": -7.32}, {"smiles": "CN1c2ccc(-c3ccccc3)cc2[C@H]2[C@H](CCN2C(=O)CN2CCOCC2)[C@@H]1CO", "activity change, negative = inhibition": 6.7}, {"smiles": "Cc1ccc(N(CC(=O)NCc2ccco2)S(=O)(=O)c2ccccc2)cc1", "activity change, negative = inhibition": -11.7}, {"smiles": "C[C@@H]1CN([C@@H](C)CO)C(=O)c2cc(NC(=O)CCCN(C)C)ccc2O[C@H]1CN(C)Cc1ccc(-c2ccccc2)cc1", "activity change, negative = inhibition": 2.11}, {"smiles": "C[C@H]1CN([C@@H](C)CO)C(=O)c2cc(NC(=O)CCCN(C)C)ccc2O[C@H]1CN(C)Cc1ccc(-c2ccccc2)cc1", "activity change, negative = inhibition": -0.102}]}]}
